Rtt109 HAT inh: blocks Candida albicans Rtt109/Vps75 acetyltransferase activity. Q5AAJ8. 0.16% of 330,000 active. purified Rtt109/Vps75, ThioGlo CoA-SH fluorescence, 4 h. AID 540336. inhibition, % at 34.9 µM;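 active = inhibition of at least 50% in every replicate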
TPT1 inh: C. albicans TPT1 enzyme inhibition; recombinant caTPT1, FP RNA substrate dephosphorylation; inhibition, % at 5 µM; 0.81% of 300,000 active; AID 1962;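 active = inhibition above the mean of all tested compounds plus 3 SD, set per screening campaign, cut at about 24% in these data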;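 also: plate controls were DMSO alone for no effect and ferristatin control at 100 nM for full effect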
SKKanGAS inh: SKKanGAS growth inhibition | S. pyogenes SKKanGAS, kanamycin growth, BacTiter-Glo, 6 h | AID 1662 | inhibition, % at 7.5 µM | 1.3% of 300,000 active;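 active = mean replicate score, as percent of positive control median, at least 50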;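 also: strain carries kanamycin resistance gene driven by streptokinase promoter and grows in 40 µg/ml kanamycin; loss of luminescence reflects streptokinase promoter inhibition or plain growth inhibition; 0% = median of DMSO wells and 100% = positive control at its reference dose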
WT yeast gro inh: growth inhibition of WT yeast, mitochondrial fusion screen. AID 1362. inhibition, % at 10 µM. mitochondrial fusion phenotypic screen, WT strain. 2.1% of 190,000 active; in the data active = inhibition above about 58%; tested in S. cerevisiae
Platelet DG rel: platelet dense granule release activity; human platelet-rich plasma, SFLLRN dense granule ATP release, luminescence; inhibition, %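 (compounds screened at 7.5 µM in platelet-rich plasma)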; 0.22% of 300,000 active; AID 1663;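 active = mean replicate score, as percent of positive control, at or above 50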
PHOSPHO1 inh: blocks human PHOSPHO1 phosphatase activity; Q8TCT1; recombinant PHOSPHO1, absorbance phosphatase assay; inhibition, % at 13.3 µM; 1.1% of 290,000 active; AID 1565; in the data active = inhibition above about 60%
Target sequence (Q8TCT1 whole entry, looked up): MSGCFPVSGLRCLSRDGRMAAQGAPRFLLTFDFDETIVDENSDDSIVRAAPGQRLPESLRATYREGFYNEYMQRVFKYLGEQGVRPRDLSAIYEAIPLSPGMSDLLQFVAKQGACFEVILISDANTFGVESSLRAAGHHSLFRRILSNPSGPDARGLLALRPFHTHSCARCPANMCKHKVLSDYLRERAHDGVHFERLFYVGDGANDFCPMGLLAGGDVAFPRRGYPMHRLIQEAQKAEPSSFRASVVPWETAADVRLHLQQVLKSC
Numbers without * were called inactive. The list is not random: actives were taken first. Their share in the collection is about 3.9%.

How did Cc1ccc(NC(=S)NNC(=O)CCn2cc(C)cn2)cc1 do in these assays?
Rtt109 HAT inh: 4.0; TPT1 inh: -0.2; SKKanGAS inh: 6.3; WT yeast gro inh: -18.0; Platelet DG rel: 9.9; PHOSPHO1 inh: 68.7*

Results for COc1ccc(NS(=O)(=O)c2ccc3c(c2)NC(=O)CO3)c(OC)c1 ?
Rtt109 HAT inh: 4.1; TPT1 inh: 5.2; SKKanGAS inh: -2.4; Platelet DG rel: 0.1; PHOSPHO1 inh: -0.7

What do the screens show for `Cc1ccc(-c2nnc(SCc3nc4ccccc4[nH]3)n2Cc2ccco2)cc1`?
Rtt109 HAT inh: 0.0; TPT1 inh: -2.7; SKKanGAS inh: 2.9; WT yeast gro inh: 16.2; Platelet DG rel: 5.2; PHOSPHO1 inh: 93.6*

How did c1ccc(Cc2nnc3sc(-c4ccco4)nn23)cc1 do in these assays?
Rtt109 HAT inh: -11.6; TPT1 inh: 2.2; SKKanGAS inh: 6.4; WT yeast gro inh: 4.7; Platelet DG rel: -0.9; PHOSPHO1 inh: 95.9*

What do the screens show for `CCN(CC(=O)Nc1c(F)cccc1F)C(=O)CCc1nc2cc(S(=O)(=O)N3CCOCC3)ccc2n1C`?
Rtt109 HAT inh: -4.2; TPT1 inh: -0.2; SKKanGAS inh: -1.6; Platelet DG rel: -1.2

What do the screens show for `Cc1ccc(-c2cc(C(=O)N/N=C/c3c[nH]c4ccccc34)[nH]n2)cc1`?
Rtt109 HAT inh: -9.2; SKKanGAS inh: 17.2; WT yeast gro inh: -1.8; Platelet DG rel: 5.0; PHOSPHO1 inh: -8.6

What do the screens show for `Cc1cc(-c2nnc(CCC(=O)NC(C)c3cccc4ccccc34)o2)no1` (centres undefined)?
Rtt109 HAT inh: 31.8; TPT1 inh: -0.5; SKKanGAS inh: 18.3; WT yeast gro inh: -1.7; Platelet DG rel: 50.3*; PHOSPHO1 inh: 27.9

Results for CC1(C(=O)CSc2nc3ccccc3[nH]2)CCC(=O)O1 (centres undefined) ?
Rtt109 HAT inh: -2.7; TPT1 inh: -6.4; SKKanGAS inh: 4.9; WT yeast gro inh: -18.6; Platelet DG rel: -0.7; PHOSPHO1 inh: 1.5

How did CCOC(=O)c1sc(NC(=O)c2cc(-c3ccccc3C)nc3ccccc23)c(C#N)c1C do in these assays?
Rtt109 HAT inh: -1.4; TPT1 inh: 1.5; SKKanGAS inh: 51.2*; WT yeast gro inh: 18.4; Platelet DG rel: -3.5; PHOSPHO1 inh: 65.0*

What do the screens show for `CSc1nc(N(C)CCO)c2sc3nc(-c4ccco4)c4c(c3c2n1)CCC4`?
Rtt109 HAT inh: 1.3; TPT1 inh: 1.1; SKKanGAS inh: 5.1; WT yeast gro inh: -1.1; Platelet DG rel: -4.0; PHOSPHO1 inh: -76.7

How did COCc1n[nH]c(=S)n1-c1cccc2ccccc12 do in these assays?
Rtt109 HAT inh: -0.4; TPT1 inh: 0.3; WT yeast gro inh: -20.8; PHOSPHO1 inh: 73.8*

Results for Cc1ccc(C2/C(=C(/O)c3cnn(-c4ccccc4)c3C)C(=O)C(=O)N2CCN2CCOCC2)o1 (centres undefined) ?
Rtt109 HAT inh: -1.3; TPT1 inh: -0.3; SKKanGAS inh: 5.2; Platelet DG rel: 6.1; PHOSPHO1 inh: 29.9

Results for CC(c1ccccc1)n1c(Br)nc2c1c(=O)[nH]c(=O)n2C (centres undefined) ?
Rtt109 HAT inh: 0.6; TPT1 inh: -2.2; SKKanGAS inh: -10.7; Platelet DG rel: 1.4; PHOSPHO1 inh: 7.8

Results for O=C(O)C1CCN(S(=O)(=O)c2ccc(Cl)s2)CC1 ?
Rtt109 HAT inh: -3.2

How did CCS(=O)(=O)Nc1ccc(-c2nnc(SCC(=O)OC)o2)cc1 do in these assays?
Rtt109 HAT inh: -3.5; TPT1 inh: -2.6; SKKanGAS inh: -0.3; WT yeast gro inh: 6.2; Platelet DG rel: 50.1*; PHOSPHO1 inh: -4.1

How did CCCCCCS(=O)[C@H]1CS(=O)(=O)C[C@@H]1S(=O)CCCCCC (some centres undefined) do in these assays?
Rtt109 HAT inh: 1.4; TPT1 inh: -0.8; SKKanGAS inh: 9.3; WT yeast gro inh: 58.8; Platelet DG rel: 1.2; PHOSPHO1 inh: 95.9*

What do the screens show for `N#Cc1ccccc1S(=O)(=O)N1CCN(C(=O)Cc2coc3cc(O)ccc23)CC1`?
Rtt109 HAT inh: -2.3

Results for C/C(=N\NS(=O)(=O)c1ccc(C)c([N+](=O)[O-])c1)c1cc2ccccc2o1 ?
Rtt109 HAT inh: 15.7; TPT1 inh: 0.6; SKKanGAS inh: 10.9; WT yeast gro inh: 13.0; Platelet DG rel: 2.3; PHOSPHO1 inh: 78.9*

What do the screens show for `O=C(CNC(=O)c1ccc(Br)o1)NC12CC3CC(CC(C3)C1)C2`?
Rtt109 HAT inh: 57.6*; TPT1 inh: -5.0; SKKanGAS inh: 0.4; Platelet DG rel: 0.3; PHOSPHO1 inh: 46.6

How did CSc1nsc(SCC(=O)Nc2ccc(F)cc2F)n1 do in these assays?
Rtt109 HAT inh: 3.4; TPT1 inh: -0.9; SKKanGAS inh: -1.7; Platelet DG rel: -18.6; PHOSPHO1 inh: 26.5
